Source: PubChem (Johns Hopkins Ion Channel Center)
A selection: hits, their analogues and other compounds. The true share with any hit is near 1.6%.
KCNQ2 enhance: potentiators of rat KCNQ2 potassium channel; CHO-K1 KCNQ2, FluxOR thallium flux fluorescence; hits give high values; actives 0.54% (n = 310,000); B-score at 10 µM; AID 2239, 2010; Potassium voltage-gated channel subfamily KQT member 2 (Rattus norvegicus), O88943;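 active means fluorescence ratio B-score at least 3 SD of library B-scores, with initial fluorescence B-score within 3 of them, cut at about 5.3 in these data; same plate scores as AID 2156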;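 further: B-score of peak minus minimum over baseline fluorescence ratio after K+ and Tl+ stimulus; positive B-score means potentiation of KCNQ2 with more thallium influx and brighter signal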
KCNQ2 inh: rat KCNQ2 potassium channel inhibitors, primary screen, cell-based, CHO-K1, FluxOR thallium flux, B-score; actives 1.1% (n = 310,000); Potassium voltage-gated channel subfamily KQT member 2 (Rattus norvegicus), O88943; 20 min; hits give low values; B-score at 10 µM;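 active means fluorescence ratio B-score at most minus 3 library SDs, with starting brightness B-score within 2 library SDs, cut at about -5.5 in these data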
Kir21 conf inh: mouse Kir2.1 channel blockers, retest, confirmation, cell-based, FluxOR thallium flux, duplicate | Tl flux remaining, % of negative control (hits give low values), % at 10 µM | shares compounds with KCNQ2 enhance | AID 2032, 2009 | Kir2.1-expressing cells, FluxOR thallium flux fluorescence; hits give low values | actives 41% (n = 2,300);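 active means Primary-screen hit whose thallium flux fell at least 3 control SD below untreated wells in both duplicates, with normal baseline fluorescence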
HEK293 ctr: parental HEK293 activity in Kir2.1 inhibitor counter-screen. FluxOR signal as % of negative control (100 = no effect), % at 10 µM. actives 19% (n = 2,300). AID 2105. parental HEK293 cells, FluxOR thallium flux fluorescence; 0% = unstimulated blank wells. shares compounds with KCNQ2 enhance;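 active means dye signal at least 3 control SD above or below untreated wells in both duplicates, raw fluorescence within 3, either direction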;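 further: percent is based on the flux ratio of peak minus minimum fluorescence over baseline F0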
CHO-K1 ctr: nonspecific thallium flux increase in parental CHO-K1, confirmation, counter-screen for KCNQ2 potentiator project, cell-based, FluxOR thallium flux, duplicate; activity increase over 3SD of controls, % at 10 µM; actives 43% (n = 1,200); parental CHO-K1 cells, FluxOR thallium flux fluorescence; zero = vehicle mean+3SD, 100% = vehicle-minus-blank window; AID 2282, 2010; shares compounds with KCNQ2 enhance;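 active means signal rise of at least 3 SD above the untreated control mean, in both duplicate wells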;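 further: counter screen of KCNQ2 potentiator hits so any rise reflects channel-independent effects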
KCNQ1 sel pot: human KCNQ1 channel potentiation off-target, confirmation, selectivity assay for KCNQ2 potentiator project, cell-based, CHO, FluxOR thallium flux; shares compounds with KCNQ2 enhance; CHO KCNQ1 stable, FluxOR thallium flux fluorescence; beyond 3SD, as % of vehicle-control signal; activation over 3SD threshold, % at 10 µM; actives 28% (n = 1,200);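 active means fluorescence ratio rise of at least 3 SD of vehicle wells above their mean, in both replicate wells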
Target sequence (P51787 whole entry, looked up): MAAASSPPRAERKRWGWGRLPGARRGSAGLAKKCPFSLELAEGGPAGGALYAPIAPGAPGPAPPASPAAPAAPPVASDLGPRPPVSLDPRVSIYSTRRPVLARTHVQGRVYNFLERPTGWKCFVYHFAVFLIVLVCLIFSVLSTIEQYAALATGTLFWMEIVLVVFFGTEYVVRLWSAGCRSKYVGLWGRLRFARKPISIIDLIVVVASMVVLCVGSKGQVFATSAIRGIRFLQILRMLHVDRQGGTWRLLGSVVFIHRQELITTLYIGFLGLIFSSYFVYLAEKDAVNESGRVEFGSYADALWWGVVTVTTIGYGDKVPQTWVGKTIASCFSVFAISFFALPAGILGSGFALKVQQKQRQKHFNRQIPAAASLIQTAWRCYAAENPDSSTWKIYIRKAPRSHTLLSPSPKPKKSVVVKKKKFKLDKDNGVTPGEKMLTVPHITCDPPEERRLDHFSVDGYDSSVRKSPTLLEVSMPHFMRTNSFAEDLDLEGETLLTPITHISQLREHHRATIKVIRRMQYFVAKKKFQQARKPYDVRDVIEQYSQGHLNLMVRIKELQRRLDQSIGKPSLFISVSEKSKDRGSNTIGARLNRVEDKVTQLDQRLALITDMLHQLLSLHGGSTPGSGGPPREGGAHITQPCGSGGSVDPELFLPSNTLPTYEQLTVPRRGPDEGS
KCNQ2 pot conf: rat KCNQ2 channel potentiators, confirmation, cell-based, CHO, FluxOR thallium flux, duplicate | shares compounds with KCNQ2 enhance | CHO-KCNQ2 cells, FluxOR thallium flux fluorescence | potentiation, less the hit threshold, % at 10 µM | actives 68% (n = 1,200) | AID 2287, 2010;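 active means fluorescence ratio rising 3 SD or more over the vehicle control mean in both replicates, plus primary screen hit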;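 further: peak minus minimum thallium fluorescence divided by baseline after K/Tl stimulus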
Kir2-1 sel: mouse Kir2.1 channel activation off-target, confirmation, selectivity assay for KCNQ2 potentiator project, cell-based, HEK293, FluxOR thallium flux; shares compounds with KCNQ2 enhance; HEK293 Kir2.1, FluxOR thallium flux fluorescence; activity over 3SD threshold, % at 10 µM; actives 2% (n = 1,200); AID 2345, 2010;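 active means fluorescence ratio rise of at least 3 SD above the vehicle-control mean, seen in both replicates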
KCNQ2 W236L pot: potentiators of retigabine-insensitive KCNQ2 W236L, mechanism study for KCNQ2 potentiator project, cell-based, rat KCNQ2 W236L, CHO, automated patch clamp; shares compounds with KCNQ2 enhance; automated patch clamp current; current increase over 3SD of negative controls (%), hits give high values, % at 25 µM; actives 10% (n = 940); AID 2558, 2010;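 active means current increase at least 3 SD of the untreated controls above them in both duplicate recordings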
Each line names hits and unclear results; the compound was inactive in the other large screens (follow-up assays come after a bar, where shown).

S=C(NCc1cccnc1)Nc1ccc(Oc2ccccc2)cc1	none
COc1ccc(CN(C)CC(O)COC(c2ccccc2)c2ccccc2)c(OC)c1OC (configuration not stated)	none (no result: KCNQ2 enhance) | Kir21 conf inh 54% | HEK293 ctr inactive
CC(=O)c1cccc(NC(=O)COC(=O)c2ccccc2C)c1	none
CC(=O)N(CCC(c1ccccc1)c1ccco1)Cc1cccs1 (configuration not stated)	KCNQ2 inh -7.79 | Kir21 conf inh 47.0% | HEK293 ctr inactive
CCc1nc(SCC(=O)N2CCCCCC2)c2c(=O)n(C)c(=O)n(C)c2n1	KCNQ2 enhance 5.5 | Kir21 conf inh inactive | HEK293 ctr inactive | CHO-K1 ctr inactive | KCNQ1 sel pot 5.9 | KCNQ2 pot conf 35 | Kir2-1 sel inactive | KCNQ2 W236L pot inactive
COc1ccc(NS(=O)(=O)c2ccc3c(c2)NC(=O)CCS3)cc1Cl	none
CCOc1ccccc1NC(=O)C(C)N1C(=O)c2ccccc2S1(=O)=O (configuration not stated)	none
[O-]/C(=C(\C(=S)NCc1ccccc1)[n+]1ccccc1)c1ccc(Cl)s1	none (no result: KCNQ2 enhance)
CCOc1nc(C)cc(C)c1S(=O)(=O)c1ccc(Cl)cc1	none | Kir21 conf inh 52% | HEK293 ctr inactive
Cc1ccc(C)c(CN2CCC(CNC(=O)Nc3cccc(Cl)c3C)CC2)c1	KCNQ2 enhance 5.3 | Kir21 conf inh inactive | HEK293 ctr inactive | CHO-K1 ctr inactive | KCNQ1 sel pot inactive | KCNQ2 pot conf inactive | Kir2-1 sel inactive | KCNQ2 W236L pot inactive
CC1=NNC(=O)C1CC(=O)N/N=C/C=C/c1ccccc1 (configuration not stated)	KCNQ2 enhance 8.8 | Kir21 conf inh inactive | HEK293 ctr inactive | CHO-K1 ctr inactive | KCNQ1 sel pot inactive | KCNQ2 pot conf inactive | Kir2-1 sel inactive
c1ccc(COc2ccc(CNCc3cccs3)cc2)cc1	none (no result: KCNQ2 enhance) | Kir21 conf inh 10% | HEK293 ctr 72%
Cc1ccc(C)c(NC(=O)C2CC3CCC2C3)c1 (configuration not stated)	KCNQ2 enhance 21.4 | Kir21 conf inh inactive | HEK293 ctr inactive | CHO-K1 ctr inactive | KCNQ1 sel pot 1.6 | KCNQ2 pot conf 57.2 | Kir2-1 sel inactive | KCNQ2 W236L pot inactive
CC1CCN(CCc2nc3cc(NC(=O)COc4ccc(Cl)cc4)ccc3n2C)CC1	none
CCN(CC)c1ccc(Nc2nc(N3CCOCC3)c3ccccc3n2)cc1	none (no result: KCNQ2 enhance)
CC1(c2nnc(-c3ccncc3)o2)CC(c2ccc([N+](=O)[O-])cc2)=NO1 (configuration not stated)	none
COc1cc(OC)c(NC(=O)/C=C/C(=O)O)cc1Cl	none
Oc1ccc(C=Nc2ccc(N3CCOCC3)cc2)c(O)c1	none (no result: KCNQ2 enhance)
CN(C)c1cccc(C(=O)OCC(=O)Nc2ccccc2-c2ccccc2)c1	none
O=C(Nc1ccc(OCc2ccccc2)cc1)c1cccnc1	none
Cc1nc(SCC(=O)NCc2ccco2)c2c(C)c(C)sc2n1	none (no result: KCNQ2 enhance)
CC1CC(C)CN(C(=O)CCC(=O)Nc2nnc(C(C)C)s2)C1 (configuration not stated)	none
OCC1(Cc2ccc(F)cc2F)CCCN(Cc2ccc(Cl)cc2)C1 (configuration not stated)	none (no result: KCNQ2 enhance) | Kir21 conf inh 56% | HEK293 ctr inactive
CCc1cc2c(SCc3ccc(C(=O)OC)o3)ncnc2s1	none (no result: KCNQ2 enhance)
Brc1cccc(CNc2nc3ccccc3n2CCN2CCCCC2)c1	none (no result: KCNQ2 enhance)
CCOC(=O)c1ccc(N2C(=O)C(C)=C(C)C2=O)cc1	none (no result: KCNQ2 enhance)
Cc1[nH]c(C)c(S(=O)(=O)NCCc2ccc(S(N)(=O)=O)cc2)c1C(=O)N1CCCC1	none
CC(C)(C)OC(=O)C(C)(C)Sc1nnc(N)s1	none (no result: KCNQ2 enhance)
CCc1ccc(CNC(=O)c2ccc3nc(C4CCCCC4)oc3c2)nc1	KCNQ2 enhance 17 | CHO-K1 ctr inactive | KCNQ1 sel pot 17 | KCNQ2 pot conf 9.2 | Kir2-1 sel inactive | KCNQ2 W236L pot inactive
CCOC(=O)COc1ccccc1C(=O)c1cnn(-c2ccccc2)c1	none (no result: KCNQ2 enhance)
CCOc1ccc(N(C(=O)c2cnccn2)C(C(=O)NC2CCCCC2)c2ccc(O)cc2)cc1 (configuration not stated)	none (no result: KCNQ2 enhance)
Cc1cc(OC(=O)c2ccc(S(=O)(=O)N(C)C)cc2)c([N+](=O)[O-])c(=O)[nH]1	none (no result: KCNQ2 enhance)
CCCc1cc(=O)oc2cc(OCC(=O)NCCCN3CCOCC3)ccc12	none (no result: KCNQ2 enhance)
O=C(NCC1CCCN1S(=O)(=O)c1cccs1)C(=O)Nc1cccc(F)c1 (configuration not stated)	none (no result: KCNQ2 enhance)
CCOC(=O)CCNC(=O)N1CCCC(Cc2ccccc2)(C(=O)OCC)C1 (configuration not stated)	none (no result: KCNQ2 enhance)
CCc1ccc(C2C(C#N)=C(N)C(C#N)(C#N)C3=CCC(C(C)(C)C)CC32)cc1 (configuration not stated)	none | Kir21 conf inh inactive | HEK293 ctr inactive
c1ccc(C2CC(c3ccccc3)C(c3ccccc3)N2)cc1 (configuration not stated)	none (no result: KCNQ2 enhance)
CCOC(=O)c1c(CSc2ccsc2)n(C)c2cc(Br)c(O)c(CN(C)C)c12	none (no result: KCNQ2 enhance) | Kir21 conf inh 60% | HEK293 ctr 66%
Cc1cccc(NC(=O)CSc2nnc(CNC(=O)c3ccco3)o2)c1	none
COc1ccc(CNCc2cc3c(cc2[N+](=O)[O-])OCO3)cc1	none
COc1ccc(C)cc1S(=O)(=O)N(CC(=O)Nc1cccc([N+](=O)[O-])c1)c1ccccc1	none
